# HEK293 tox – cytotoxic compounds in HEK 293 cells. HEK 293 viability, ATP luminescence (CellTiter-Glo), 48-72 h. Potency, µM (highest dose often 115 µM), for inactives: at the top dose activity change, negative = cytotoxicity, usual class: inhibitors. 6.6% of 94,000 active; further: nearly all actives have a fitted effect of over 60% in size
#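 Pintool-delivered compounds were incubated with HEK 293 cells (250 cells/well) at 37 degree Celsius for 48 or 72 hr. ATP-dependent luminescence (CellTiter-Glo) then reported remaining viable cells.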
# GPT2 inhibitor – blocks human glutamate pyruvate transaminase 2. Q8TD30. Recombinant GPT2, coupled pyruvate oxidase/HRP Amplex Red fluorescence. Potency, µM (highest dose often 57.7 µM), inactives show top-dose activity change, negative = inhibition, usual class: inhibitors. 0.25% of 100,000 active; further: nearly all actives have a fitted effect of over 60% in size
# Target sequence (Q8TD30 whole entry, looked up): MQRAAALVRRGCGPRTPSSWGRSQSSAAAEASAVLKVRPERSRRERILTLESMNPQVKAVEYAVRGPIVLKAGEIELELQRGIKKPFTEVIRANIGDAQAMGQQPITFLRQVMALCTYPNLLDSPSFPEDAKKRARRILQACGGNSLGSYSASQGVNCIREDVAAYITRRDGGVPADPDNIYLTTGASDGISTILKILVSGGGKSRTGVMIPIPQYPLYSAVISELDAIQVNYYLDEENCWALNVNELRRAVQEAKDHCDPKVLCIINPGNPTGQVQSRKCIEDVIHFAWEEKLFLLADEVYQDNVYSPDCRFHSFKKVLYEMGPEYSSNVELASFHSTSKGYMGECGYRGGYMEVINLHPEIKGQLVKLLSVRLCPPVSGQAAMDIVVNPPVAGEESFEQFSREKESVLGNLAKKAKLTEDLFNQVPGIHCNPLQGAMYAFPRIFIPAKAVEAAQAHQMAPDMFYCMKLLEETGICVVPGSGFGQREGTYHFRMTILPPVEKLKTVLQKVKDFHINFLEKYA
#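 Inhibition is scored from Amplex Red fluorescence generated when pyruvate oxidase and HRP act on pyruvate released by GPT2. Reactions contain 10ng/uL enzyme, 250uM a-KG and 2mM L-alanine and run 30 min at room temperature.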
# FLuc inh – blocks purified firefly luciferase enzyme activity; P08659; purified P. pyralis luciferase, luminescence, biochemical; 2.5% of 76,000 active; Potency, µM (titrated, usually from 115 µM), hits mostly inhibitors; AID 1347043; further: nearly all actives have a fitted effect of over 65% in size
#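 Purified 10nM P. pyralis luciferase with 10uM D-luciferin and 10uM ATP in 50mM Tris acetate pH 7.5, 10mM Mg acetate, 0.01% Tween-20, 0.05% BSA. qHTS titration; luminescence read by CCD imager.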
# hNpr1 antagonist – blocks ANP-stimulated signaling of human Npr1 receptor; Potency, µM (top dose mostly 46.3 µM), inactives show top-dose activity change, negative = inhibition, most hits filed as inhibitors; P16066; AID 1347048; HEK293 hNpr1 GloSensor cGMP, ANP-stimulated luminescence; 1.6% of 76,000 active; calls by dose curve; further: nearly all actives have a fitted effect of over 60% in size
#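 Compound pre-incubated 30 min at room temperature on GloSensor-loaded HEK293 cells stably carrying hNpr1 and the pGS-40F cGMP biosensor. Stimulation uses hNppA at 0.1 nM final; luminescence is taken at baseline and 20 min post-agonist.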
# 3T3 cytotox – cytotoxic compounds in NIH 3T3 cells; 4.3% of 94,000 active; Potency, µM (highest dose often 96.7 µM), inactives show at the highest dose activity change, negative = cytotoxicity, usual class: inhibitors; NIH 3T3 viability, CellTiter-Glo ATP luminescence, 48-72 h; further: nearly all actives have a fitted effect of over 55% in size
#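 NIH 3T3 cells at 400 cells/well received 23 nL of compound by pintool and were incubated 48 or 72 h at 37 °C. Viability was read as ATP-coupled CellTiter-Glo luminescence.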
# Active calls of the source: *; i = inactive; ? = inconclusive; · = not tested or not shown; ! = not confirmed by another sample; [ ] = another dose, or the depositor's remark. This is a sample that favours compounds with a hit; in the whole collection about 10% have one here. Unless noted, the call rests on the fitted dose curve; in most records, active means well fitted curve in the direction sought with a large enough effect; inconclusive means small, poorly fitted or top-dose-only effect, or another doubt; inactive means no such curve, though single readings can be large; an effect the other way counts as inactive or inconclusive. On the % scale 0 is the no-effect control and ±100 the full control effect; potency means the concentration at half of the fitted maximal effect.
SMILES,HEK293 tox,GPT2 inhibitor,FLuc inh,hNpr1 antagonist,3T3 cytotox
Cc1cc(C)cc(NC(=O)N2c3ccccc3CC2c2noc(C3CCOCC3)n2)c1 (stereo unspecified),-26%,-6%,40µM*,-7%,-25%
Cc1nn(-c2ccccc2)c2c1C(C)N(CC1CN(Cc3cccc(C(F)(F)F)c3)C1)C2=O (stereo unspecified),28µM*,·,·,·,?
CC(=O)Nc1cccc(-c2cc3c(ccn3C)c(C(=O)NCc3c(C)cc(C)[nH]c3=O)n2)c1,?,2%,i,4%,-25%
CCCCCNC(=O)c1cc(-c2ccc(F)cc2)nc2c1cnn2C,?,·,·,·,-26%
COc1ccccc1CNC(=O)C1CN(C2CCCC2)C(=O)N1 (stereo unspecified),-25%[172 µM],i,·,·,-17%[138 µM]
COc1cccc(-c2nc3c([nH]2)CN(c2cc(C4CC4)ncn2)CC3)c1,35µM*,-6%[11.5 µM],25µM*,?,?
Cc1cccc(C(=O)N2CCC3(CC2)CC(N2CCN(c4ccccc4)CC2)CCO3)c1 (stereo unspecified),?,i,·,·,-29%
Cc1cnc(C2CCOCC2)n1C1CCN(C(=O)Nc2ccc3c(c2)OCCO3)CC1,-17%,i,35µM*,2%,-10%
CC1=C[C@@H](CN2CCN(CCO)CC2)[C@H](C(C)C)C[C@H]1Cc1nnc(Cc2c[nH]c3ccccc23)o1,?,0%,i,-17%,28µM*
C[S+](=O)([O-])N1CCC2(CC1)CC(c1cccc(C(F)(F)F)c1)=NO2,?,·,·,·,-31%
O=[S+]([O-])(c1ccccc1)N1CCN(Cc2ccccc2-c2ccccc2F)CC1,22µM*,i,·,·,?
O=C(c1nc(-c2ccc(Cl)cc2)c2ccccn12)N1CCOCC1,112µM*,-5%[88.5 µM],i,5%[70.6 µM],?
CNC(=O)CCn1ncc2cc(OCc3ccccc3-c3cccnc3)ccc21,?,-25%[88.5 µM],i,-12%[70.6 µM],?
COc1cccc(C(=O)NC2CCN(c3nccc(Nc4ccc(C)cc4)n3)CC2)c1,?,i,·,·,40µM*
COC(=O)c1ccc2nc(C[C@@H]3C[C@@H](C(C)C)[C@H](CNCc4ccccc4O)C=C3C)[nH]c2c1,22µM*,i,i,?,20µM*
Cc1ccccc1C(=O)N1CCC2(C1)C(=O)N(C)c1ccccc12 (stereo unspecified),10%,4%,i,-1%,i
O=C(NCc1cccc(C(F)(F)F)c1)c1nc2sccn2c1-c1ccc(C(F)(F)F)cc1,40µM*,-9%,·,·,?
O=C(c1ccccc1)N1CCC(c2nc(C3CCOCC3)no2)C1 (stereo unspecified),8%,-3%,i,0%,i
CN1CC(=O)N(C2CCCCC2)Cc2c(NCCc3ccccc3)ncnc21,?,-13%,·,·,?
COc1cccc(-c2ccc(CN3CCCC(NC(=O)Cc4ccccn4)C3)cc2)c1 (stereo unspecified),40µM*,i,·,·,?
O=C(c1ccncc1)N1CCCCCC1c1nnc(-c2ccccc2)o1 (stereo unspecified),-3%,i,i,4%,-12%
COc1ccccc1-n1c(=O)c(C(=O)N2CCN(C(=O)C(C)(C)C)CC2)nc2cccnc21,-4%,i,·,·,2%
CCc1ccc(NC(=O)Cn2c(-c3ccccc3)nc(C)c(CCO)c2=O)cc1,40µM*,-23%,i,-25%,40µM*
COc1cccc(C(=O)N2CCC(N3C[C@H](O)C[C@H]3C(=O)Nc3ccc4c(c3)OCCO4)CC2)c1,-14%,-3%,i,4%,-15%
O=C(Nc1ccc(Cl)cc1)N1CCC2(C1)C(=O)N(CCc1ccccc1)c1ccccc12 (stereo unspecified),32µM*!,2%,i,-11%,?
SMILES,HEK293 tox,GPT2 inhibitor,FLuc inh,hNpr1 antagonist,3T3 cytotox
O=C(NCc1ccccc1)C1CCCN(Cc2cccc(-c3ccsc3)c2)C1 (stereo unspecified),?,·,·,·,40µM*
CC(C)Cc1nc2nccc(-c3ccco3)n2n1,7%,i,i,2%,-2%
Cn1ccc(CN2CCC3(C2)NC(=O)c2ccccc2CO3)c1 (stereo unspecified),?,i,i,0%[70.6 µM],-19%[138 µM]
CN1CCN(C(=O)c2ccnc(-c3nnc4ccc(N(C)c5ccccc5)nn34)c2)CC1,-2%[172 µM],-21%[88.5 µM],i,4%[70.6 µM],10µM*
O=C(NC1CCN(c2nc3ncccc3o2)C1)c1ccccc1Cl (stereo unspecified),2%,1%,·,·,-19%
O=C1c2c(nc(COc3ccc4c(c3)OCO4)n2Cc2ccccc2)NCCN1CCOc1ccccc1,40µM*,-7%,i,-28%,?
Cc1ccc(C)c(-n2nc(-c3c(C)nc4scc(CC(=O)NCc5ccco5)n4c3=O)cc2C)c1,35µM*,i,i,-19%,?
Cc1cc(C)c(CNC(=O)c2cc(-c3ccc(CN(C)C)cc3)cc3ncn(C)c23)c(=O)[nH]1,i,1%,?,1%,?
COCCOC1CCOC2(CCN(C(=O)NCCc3ccccc3)CC2)C1 (stereo unspecified),?,2%,?,-2%,4%
N#Cc1cccc(C(=O)N2CCC(N3C(=O)[C@H]4CN(Cc5ccccc5)C[C@H]4C3=O)CC2)c1,?,i,·,·,?
Cc1ccc(CNC(=O)c2ccc3c(c2)CN(CC2=Cc4ccccc4OC2)CCO3)cc1,28µM*,i,i,?,?
COc1ccc(-c2cc3c(=O)n(CCNC(=O)c4cccc(OC)c4OC)ccn3n2)cc1,35µM*,2%,6.3µM*,-15%,?
Fc1ccccc1CN1CCOC[C@H]1c1ncc(-c2cccc(Cl)c2)[nH]1,79µM*,i,i,-19%[70.6 µM],79µM*
CN(Cc1ccccc1)C(=O)CN1C(=O)COc2ccc(C(=O)COc3ccc(F)cc3)cc21,20µM*,1%,i,-1%,?
O=C(Nc1ccc2ncnc(N3CCCCC3)c2c1)c1ccccc1Cl,?,-7%,i,-16%,?
O[C@H]1CC[C@@H](Cc2cc(-c3ccc(F)cc3)on2)O[C@@H]1CNC1CCOCC1,i,-1%[88.5 µM],?,-30%[70.6 µM],0%[174 µM]
Cc1ccc2c(C)c(C(=O)N3C[C@@H](NS(C)(=O)=O)[C@H](C(C)C)C3)oc2c1,45µM*,-43%,i,0%,?
COc1ccc(Nc2ccc3c(n2)CN(Cc2ccc(C(F)(F)F)cc2)C(=O)CO3)cn1,?,-9%,i,-22%,?
O=C(NC1CCN(Cc2cccc(-c3cccs3)c2)CC1)c1ccccc1,35µM*!,5%,·,·,-31%
CC1Oc2ccc(NS(=O)(=O)c3cccc(Cl)c3)cc2CN(Cc2ccccc2Cl)C1=O (stereo unspecified),?,-7%,i,-24%,22µM*
CC1=C[C@@H](CNC(=O)c2ccccc2)[C@H](C(C)C)C[C@H]1CC(=O)N1CCCC1,?,0%[88.5 µM],i,-19%[70.6 µM],?
CC1=C[C@@H](CN2CCC(O)CC2)[C@H](C(C)C)C[C@H]1Cc1nnc(-c2ccc([N+](=O)[O-])cc2)o1,?,4%,i,-2%,?
Cc1ccc(O)c(CN2CC[C@@H](c3ccc4ccccc4c3)[C@H](O)C2)n1,45µM*,-7%,i,?,?

# Assay outcomes as filed in PubChem.
